# Test results published in PubChem BioAssay (Tox21).
# Values without a mark were called inactive. Records with an inconclusive call do not appear. A call without a number means that no potency is given here. Calls of active or inactive are those of the source. Unless noted, calls follow the shape of the full dose curve.
# Experiments:
# [1] = target: Androgen receptor (Homo sapiens) (UniProt P10275); assay: qHTS assay to identify small molecule agonists of the androgen receptor (AR) signaling pathway in the presence of an antagonist (AID 1259381); also: nearly all actives have a fitted effect of over 15% in size
# How it was run: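 AR antagonist background: nilutamide 3.0uM final. Cell line: MDA-kb2, MMTV-driven luciferase, responsive to both AR and GR. Exposure 16hr, 37C, no CO2; ONE-Glo luminescence.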
# [2] = qHTS assay to identify small molecule antagonists of the estrogen receptor beta (ER-beta) signaling pathway - cell viability counter screen (AID 1259382; active = well fitted curve in the direction sought with a large enough effect in the repeat runs; an effect the other way counts as inactive or inconclusive;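 also: HEK293T cells carrying ER-beta-UAS-bla reporter stimulated with estradiol; series mostly up to about 92 µM; nearly all actives have a fitted effect of over 55% in size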)
# How it was run: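 HEK293T ER-beta-UAS-bla, 2% charcoal-stripped FBS; compounds + 1nM E2 16 hr 37C; CellTiter-Glo luminescence, 30 min RT.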
# [3] = target: Estrogen receptor (Homo sapiens) (UniProt P03372); assay: qHTS assay to identify small molecule agonists of the estrogen receptor alpha (ER-alpha) signaling pathway in the presence of an antagonist (AID 1259383); also: top concentration of the series differs between compounds; nearly all actives have a fitted effect of over 15% in size
# How it was run: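 ER-alpha agonism measured under antagonist challenge: 10.0nM ICI-182,780 (final) plus compound, 15 concentrations, 22hr, VM7Luc4E2 ERE-luciferase cells. Read by luminescence.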
# [4] = qHTS assay to identify small molecule agonists or antagonists of the thyroid stimulating hormone receptor (TSHR) signaling pathway - wild type cell line counter screen (AID 1259384)
# How it was run: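 Wild-type Hek293 cells, 800/well, 18 h at 37C, then compound with Ro20-1724 for 30 min RT. cAMP by HTRF (cAMP-d2/anti-cAMP cryptate), 1 h RT, fluorescence read. 15 concentrations, triplicates.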
# [5] = target: Thyrotropin receptor (Homo sapiens) (UniProt P16473); assay: qHTS assay to identify small molecule antagonists of the thyroid stimulating hormone receptor (TSHR) signaling pathway (AID 1259385); also: nearly all actives have a fitted effect of over 20% in size
# How it was run: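 TSHR-HEK293 cells (800/well) plated 18 h, then compounds with Ro20-1724 and TSH at 1.5 ng/mL final, 30 min at room temperature. cAMP quantified by HTRF (cAMP-d2/anti-cAMP-cryptate, 1 h); 15 concentrations in triplicate.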
# [6] = qHTS assay to identify small molecule agonists of the estrogen receptor alpha (ER-alpha) signaling pathway in the presence of an antagonist - cell viability counter screen (AID 1259386; active = well fitted curve in the direction sought with a large enough effect in the repeat runs; an effect the other way counts as inactive or inconclusive;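 also: cells exposed to compounds for 22 h at 37 °C before the viability read; nearly all actives have a fitted effect of over 30% in size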; also: potency is read from the fitted curve at half-maximal effect)
# How it was run: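 Steps: 5-day stripped-FBS culture; seed and incubate 24hr; add ICI-182,780 (10.0nM final); pin 15-point compound titration; incubate 22hr at 37C; add CellTiter-Fluor at 21hr; read fluorescence.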
# [7] = target: Progesterone receptor (Homo sapiens) (UniProt P06401); assay: qHTS assay to identify small molecule agonists of the progesterone receptor (PR) signaling pathway (AID 1346784); also: nearly all actives have a fitted effect of over 30% in size
# How it was run: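 Using charcoal-stripped serum (2%) to limit endogenous steroids, PR-UAS-bla HEK 293T cells received compounds for 16 hr at 37C after 6 hr plating; beta-lactamase FRET fluorescence was recorded following 2 hr substrate loading at room temperature.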
# [8] = target: Progesterone receptor (Homo sapiens) (UniProt P06401); assay: qHTS assay to identify small molecule antagonists of the progesterone receptor (PR) signaling pathway (AID 1346795; active = well fitted inhibition curve with a large enough effect in the signal ratio in the repeat runs, not every such curve was filed as active; the % refers to the signal ratio)
# How it was run: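 Inhibition of R5020-induced (1 nM final) beta-lactamase reporter signal in PR-UAS-bla HEK293T cells was scored by FRET fluorescence after overnight (16 hr) compound treatment.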
# [9] = qHTS assay to identify small molecule antagonists of the progesterone receptor (PR) signaling pathway - cell viability counter screen (AID 1346798; active = well fitted curve in the direction sought with a large enough effect in the repeat runs; an effect the other way counts as inactive or inconclusive; also: series mostly up to about 92 µM; nearly all actives have a fitted effect of over 50% in size)
# How it was run: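 ATP content as viability readout: CellTiter-Glo luminescence, 30 min room temperature, in PR-UAS-bla HEK293T cells after 16 hr compound/R5020 treatment at 37C and 5% CO2.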
# [10] = qHTS assay to identify small molecule agonists of the progesterone receptor (PR) signaling pathway - cell viability counter screen (AID 1346799); also: nearly all actives have a fitted effect of over 45% in size
# How it was run: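 Cytotoxicity in PR-bla HEK293T cells: 16 h compound, 37C; CellTiter-Glo added post-FRET read; luminescence after 30 min RT.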
# Chain of Progesterone receptor (Homo sapiens) (P06401 whole entry, looked up): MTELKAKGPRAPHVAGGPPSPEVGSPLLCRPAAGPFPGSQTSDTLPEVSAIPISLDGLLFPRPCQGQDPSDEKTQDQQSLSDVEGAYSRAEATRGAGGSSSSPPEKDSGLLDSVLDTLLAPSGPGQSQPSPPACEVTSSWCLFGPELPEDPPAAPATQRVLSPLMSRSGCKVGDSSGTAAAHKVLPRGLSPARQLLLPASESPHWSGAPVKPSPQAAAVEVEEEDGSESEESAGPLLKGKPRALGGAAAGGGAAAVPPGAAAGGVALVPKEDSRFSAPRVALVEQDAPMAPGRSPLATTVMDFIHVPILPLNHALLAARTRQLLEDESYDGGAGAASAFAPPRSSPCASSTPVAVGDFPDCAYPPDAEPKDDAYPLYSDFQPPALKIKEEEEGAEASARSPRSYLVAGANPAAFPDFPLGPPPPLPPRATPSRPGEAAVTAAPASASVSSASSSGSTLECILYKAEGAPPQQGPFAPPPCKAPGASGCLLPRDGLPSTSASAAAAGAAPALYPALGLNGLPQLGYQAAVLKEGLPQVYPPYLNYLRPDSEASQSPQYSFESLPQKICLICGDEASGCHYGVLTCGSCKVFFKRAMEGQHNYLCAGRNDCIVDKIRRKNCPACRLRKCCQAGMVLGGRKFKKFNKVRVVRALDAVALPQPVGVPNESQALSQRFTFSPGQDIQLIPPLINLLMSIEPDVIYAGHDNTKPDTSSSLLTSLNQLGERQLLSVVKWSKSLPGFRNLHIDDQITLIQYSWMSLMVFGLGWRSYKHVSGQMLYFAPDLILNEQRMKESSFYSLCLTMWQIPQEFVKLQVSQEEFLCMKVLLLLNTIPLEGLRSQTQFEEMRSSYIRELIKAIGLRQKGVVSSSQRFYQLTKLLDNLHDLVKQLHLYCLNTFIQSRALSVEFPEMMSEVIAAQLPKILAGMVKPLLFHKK
# Chain of Thyrotropin receptor (Homo sapiens) (P16473 whole entry, looked up): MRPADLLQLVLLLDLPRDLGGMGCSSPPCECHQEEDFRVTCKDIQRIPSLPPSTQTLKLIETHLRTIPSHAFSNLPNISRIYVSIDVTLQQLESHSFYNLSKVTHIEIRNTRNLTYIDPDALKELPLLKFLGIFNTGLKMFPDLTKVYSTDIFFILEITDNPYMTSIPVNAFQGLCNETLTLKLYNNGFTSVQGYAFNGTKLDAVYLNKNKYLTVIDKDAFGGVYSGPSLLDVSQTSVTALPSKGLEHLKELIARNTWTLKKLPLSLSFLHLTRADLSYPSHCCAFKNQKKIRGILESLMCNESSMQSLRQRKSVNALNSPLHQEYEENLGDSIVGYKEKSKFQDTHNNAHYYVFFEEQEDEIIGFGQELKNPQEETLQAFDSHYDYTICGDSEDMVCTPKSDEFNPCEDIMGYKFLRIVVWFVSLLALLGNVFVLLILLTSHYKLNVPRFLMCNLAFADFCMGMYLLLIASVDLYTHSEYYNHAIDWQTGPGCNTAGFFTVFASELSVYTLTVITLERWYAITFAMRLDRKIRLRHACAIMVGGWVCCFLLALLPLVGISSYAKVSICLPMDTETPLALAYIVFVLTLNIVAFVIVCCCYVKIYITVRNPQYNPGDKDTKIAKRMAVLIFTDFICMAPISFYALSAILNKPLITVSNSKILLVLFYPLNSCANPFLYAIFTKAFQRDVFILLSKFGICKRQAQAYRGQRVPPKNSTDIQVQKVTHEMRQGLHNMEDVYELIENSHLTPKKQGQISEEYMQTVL
# Chain of Estrogen receptor (Homo sapiens) (P03372 whole entry, looked up): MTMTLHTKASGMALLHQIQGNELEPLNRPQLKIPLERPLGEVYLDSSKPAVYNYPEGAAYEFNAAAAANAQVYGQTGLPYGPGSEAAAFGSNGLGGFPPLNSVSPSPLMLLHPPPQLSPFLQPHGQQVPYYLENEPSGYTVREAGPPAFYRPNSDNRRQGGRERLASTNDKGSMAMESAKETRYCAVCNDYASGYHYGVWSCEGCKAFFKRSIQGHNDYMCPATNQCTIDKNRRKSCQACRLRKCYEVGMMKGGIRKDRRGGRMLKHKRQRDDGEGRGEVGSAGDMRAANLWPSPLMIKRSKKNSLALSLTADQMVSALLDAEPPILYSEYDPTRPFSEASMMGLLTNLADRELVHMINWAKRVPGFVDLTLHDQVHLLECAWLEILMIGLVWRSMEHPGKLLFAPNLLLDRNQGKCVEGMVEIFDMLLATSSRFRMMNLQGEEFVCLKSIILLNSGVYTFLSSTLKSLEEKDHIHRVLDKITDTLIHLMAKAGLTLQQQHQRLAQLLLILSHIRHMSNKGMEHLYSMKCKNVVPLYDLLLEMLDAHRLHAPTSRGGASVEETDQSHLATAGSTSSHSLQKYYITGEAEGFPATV
# Chain of Androgen receptor (Homo sapiens) (P10275 whole entry, looked up): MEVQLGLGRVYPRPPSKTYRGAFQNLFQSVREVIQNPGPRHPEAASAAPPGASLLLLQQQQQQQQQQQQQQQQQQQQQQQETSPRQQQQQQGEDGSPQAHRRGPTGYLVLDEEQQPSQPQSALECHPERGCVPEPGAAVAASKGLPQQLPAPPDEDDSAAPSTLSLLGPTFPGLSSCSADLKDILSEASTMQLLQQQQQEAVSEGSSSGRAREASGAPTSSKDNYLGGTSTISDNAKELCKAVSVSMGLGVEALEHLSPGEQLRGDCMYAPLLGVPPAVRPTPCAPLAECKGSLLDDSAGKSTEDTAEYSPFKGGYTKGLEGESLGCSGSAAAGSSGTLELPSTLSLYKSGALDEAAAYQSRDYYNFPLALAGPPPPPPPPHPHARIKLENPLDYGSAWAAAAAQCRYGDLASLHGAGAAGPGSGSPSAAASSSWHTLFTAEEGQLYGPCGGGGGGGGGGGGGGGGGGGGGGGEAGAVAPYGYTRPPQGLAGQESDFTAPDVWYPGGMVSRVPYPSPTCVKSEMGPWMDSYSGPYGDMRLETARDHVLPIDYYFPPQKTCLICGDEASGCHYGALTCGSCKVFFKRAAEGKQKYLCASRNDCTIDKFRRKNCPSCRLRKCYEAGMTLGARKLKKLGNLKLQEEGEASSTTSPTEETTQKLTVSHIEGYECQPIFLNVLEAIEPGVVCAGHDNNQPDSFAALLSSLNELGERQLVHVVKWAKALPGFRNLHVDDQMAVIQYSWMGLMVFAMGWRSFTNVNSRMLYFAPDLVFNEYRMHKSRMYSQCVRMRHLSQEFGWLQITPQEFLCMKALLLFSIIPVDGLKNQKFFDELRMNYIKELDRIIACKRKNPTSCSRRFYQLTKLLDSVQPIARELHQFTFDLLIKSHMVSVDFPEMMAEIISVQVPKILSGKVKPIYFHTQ
SMILES,outcome [1],outcome [2],outcome [3],outcome [4],outcome [5],Potency [6],Potency [7],Potency [8],Potency [9],Potency [10]
O=C(O)c1ccc(OCCN2CCCCC2)cc1,inactive,inactive,inactive,inactive,inactive,inactive,inactive,inactive,inactive,inactive
COc1cc([N+](=O)[O-])ccc1N,inactive,inactive,inactive,inactive,–,38.6 µM (active),inactive,–,inactive,inactive
CCCOCCOCCOCCO,inactive,inactive,inactive,–,–,inactive,inactive,–,inactive,–
C=CCOCC(O)CCl (stereo not drawn),inactive,–,inactive,–,–,inactive,–,inactive,inactive,inactive
COc1ccc(/C=N/NC(=O)c2ccncc2)cc1OC,inactive,–,inactive,inactive,–,inactive,inactive,inactive,inactive,inactive
CCNC(=O)/C=C/c1cccc(Br)c1,inactive,inactive,–,inactive,inactive,inactive,inactive,inactive,inactive,inactive
CCCCCCCCCCCCCCCCCCN(C)C,inactive,–,inactive,inactive,inactive,inactive,inactive,inactive,inactive,inactive
O=C(CN1CCN(Cc2ccc3c(c2)OCO3)CC1)N1c2ccccc2Sc2ccccc21,inactive,inactive,–,–,–,inactive,inactive,inactive,–,inactive
O=S(=O)(O)SSS(=O)(=O)O,inactive,inactive,–,inactive,–,inactive,inactive,inactive,inactive,inactive
Cc1nc2n(c(=O)c1CCN1CCC(C(=O)c3ccc(F)cc3)CC1)CCS2,inactive,inactive,inactive,–,–,–,inactive,inactive,–,inactive
CC(C)COC(=O)COc1ccc(Cl)cc1Cl,inactive,inactive,–,inactive,inactive,inactive,inactive,inactive,inactive,inactive
CCCCC(CC)CNC(=O)CC(C)OC(=O)CCC(=O)O (stereo not drawn),inactive,inactive,inactive,inactive,inactive,inactive,inactive,inactive,inactive,inactive
COCC(=O)Nc1c(I)c(C(=O)NCC(O)CO)c(I)c(C(=O)N(C)CC(O)CO)c1I (stereo not drawn),inactive,–,inactive,inactive,inactive,inactive,inactive,inactive,inactive,inactive
CCCCC[Si](OCC)(OCC)OCC,inactive,–,–,inactive,inactive,inactive,inactive,inactive,–,–
NC(=O)NC(=O)Cc1ccccc1,–,inactive,inactive,inactive,inactive,inactive,inactive,inactive,inactive,inactive
CC(C)(C)c1ccc(C=O)cc1,–,inactive,inactive,inactive,inactive,inactive,inactive,inactive,inactive,inactive
CO[Si](CCCS)(OC)OC,–,inactive,inactive,inactive,inactive,inactive,inactive,inactive,inactive,–
CCCCCCCCCCCCC,–,inactive,inactive,inactive,inactive,inactive,inactive,inactive,–,inactive
Cc1nc2ccccc2c(=O)o1,–,inactive,inactive,inactive,inactive,inactive,inactive,inactive,inactive,inactive
Nc1nc(=O)n([C@@H]2O[C@H](CO)[C@@H](O)[C@@H]2F)cc1I,–,inactive,inactive,inactive,inactive,inactive,inactive,inactive,–,inactive
CCCCC(CC)COC(=O)c1ccccc1 (stereo not drawn),–,inactive,inactive,inactive,inactive,inactive,inactive,inactive,inactive,inactive
CCS(=O)(=O)CCn1c([N+](=O)[O-])cnc1C,–,inactive,inactive,inactive,inactive,inactive,–,inactive,inactive,inactive
O=C(O)/C=C/c1ccccc1,–,inactive,inactive,inactive,inactive,inactive,–,inactive,inactive,inactive
Cc1cccc(Nc2ccncc2S(=O)(=O)NC(=O)NC(C)C)c1,–,inactive,inactive,inactive,inactive,inactive,inactive,inactive,inactive,inactive
O=C(/C=C/c1ccccc1)NCCO,–,inactive,inactive,inactive,inactive,inactive,–,inactive,inactive,inactive
